Experimental data reported in PubChem BioAssay (Tox21).
Records with an inconclusive call do not appear. Activity calls are given as the source filed them. Unless noted, the call rests on the fitted dose curve; in most records, active means well fitted curve in the direction sought with a large enough effect in the repeat runs; inconclusive means weak or mixed curves; inactive means no such curve, though single readings can be large; an effect the other way counts as inactive or inconclusive.

How the values were obtained:
[1] = qHTS assay to identify small molecule agonists of the hypoxia (HIF-1) signaling pathway - cell viability counter screen (AID 1224844; calls by dose curve; further: nearly all actives have a fitted effect of over 50% in size)
Summary of the method: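 Cytotoxicity measured by CellTiter-Glo ATP luminescence in the wells also read for beta-lactamase signal. Cells were HRE-bla ME-180 (2,000/well, 0.5% dialyzed FBS), exposed to compounds for 17 h at 37C.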

[2] = qHTS assay to identify small molecule agonists of H2AX (AID 1224845; active means well fitted activation curve with a large enough effect in the signal ratio in the repeat runs, not every such curve was filed as active; the % refers to the signal ratio)
Summary of the method: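 Wild-type CHO-K1 cells plated overnight, then exposed 3 hr at 37C to compounds at 15 concentrations (0.76% DMSO). Lysed, then HTRF anti-pH2AX(S139)-cryptate/anti-H2AX-d2 detection after 24 hr at room temperature; emissions 665 and 620 nm.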

[3] = qHTS assay to identify small molecule agonists of the hypoxia (HIF-1) signaling pathway (AID 1224846; active means well fitted activation curve with a large enough effect in the signal ratio in the repeat runs, not every such curve was filed as active; the % refers to the signal ratio)
Summary of the method: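 Compounds added to ME-180 cells carrying hypoxia-response-element beta-lactamase reporter (0.5% dialyzed FBS, 5 h preplating), 17 h at 37C; agonist activity detected by CCF4-AM B/G FRET read-out.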

[4] = qHTS assay to identify small molecule agonists of H2AX - cell viability counter screen (AID 1224847; calls by dose curve; further: top concentration of the series differs between compounds; nearly all actives have a fitted effect of over 30% in size)
Summary of the method: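 Cytotoxicity counter screen in wild-type CHO-K1 cells: a 3 hr compound treatment at 37C across 15 concentrations, followed by CellTiter-Glo luminescence to gauge viable cells.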

[5] = qHTS RealTime-Glo MT Cell Viability Assay in HepG2 cells - 24 hour (AID 1224867); further: nearly all actives have a fitted effect of over 50% in size
Summary of the method: (§1)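 Cell number in HepG2 cultures estimated from NanoLuc luminescence generated by metabolic reduction of a prosubstrate by living cells. The homogeneous, nonlytic format allowed repeated reads at 0, 8, 16, 24, 32 and 40 h of compound exposure.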

[6] = qHTS RealTime-Glo MT Cell Viability Assay in HEK293 cells - 32 hour (AID 1224868); further: top concentration of the series differs between compounds; nearly all actives have a fitted effect of over 50% in size
Summary of the method: (§2)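 Homogeneous bioluminescent viability format in HEK293 cells (600 cells/well). Following 5 h at 37 C/5% CO2, 23 nL compound was pintooled; the signal was measured repeatedly during 40 h incubation.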

[7] = qHTS RealTime-Glo MT Cell Viability Assay in HepG2 cells - 40 hour (AID 1224870); further: nearly all actives have a fitted effect of over 50% in size
Summary of the method: (§3)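 HepG2 cells mixed with RealTime-Glo MT reagents (NanoLuc plus cell-permeant prosubstrate) were seeded at 600 cells/well, incubated 5 h at 37 C/5% CO2, then pinned with compounds in DMSO; nonlytic luminescence tracked viability during 40 h treatment.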

[8] = A CellTox Green Cytotoxicity Assay to monitor cytotoxicity in HEK293 cells - 40 hour (AID 1224871); further: nearly all actives have a fitted effect of over 45% in size
Summary of the method: (§4)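 Fluorescence from a DNA-binding dye excluded by viable cells was measured repeatedly in the same HEK293 wells (600 cells/well) during continuous compound exposure at 37 C. Each assay gives one read point: 0, 8, 16, 24, 32 or 40 h.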

[9] = qHTS RealTime-Glo MT Cell Viability Assay in HEK293 cells - 16 hour (AID 1224872)
Summary of the method: as §2

[10] = qHTS RealTime-Glo MT Cell Viability Assay in HepG2 cells - 8 hour (AID 1224873); further: nearly all actives have a fitted effect of over 55% in size
Summary of the method: as §3

[11] = qHTS RealTime-Glo MT Cell Viability Assay in HEK293 cells - 40 hour (AID 1224874); conditions: RealTime-Glo luminescence; max response: hits give low values; further: nearly all actives have a fitted effect of over 50% in size
Summary of the method: (§5)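 Luminescence, which tracks viable cell number through reduction of the prosubstrate to a NanoLuc substrate, was read over continuous 37 C culture. Cells (600/well) were premixed with reagent and rested 5 h before 23 nL of compound in DMSO was pinned.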

[12] = A CellTox Green Cytotoxicity Assay to monitor cytotoxicity in HEK293 cells - 24 hour (AID 1224875); further: nearly all actives have a fitted effect of over 45% in size
Summary of the method: as §4

[13] = A CellTox Green Cytotoxicity Assay to monitor cytotoxicity in HepG2 cells - 16 hour (AID 1224876); further: nearly all actives have a fitted effect of over 45% in size
Summary of the method: (§6)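 Real-time cytotoxicity: fluorescence of a cell-impermeant cyanine dye binding DNA of dead HepG2 cells, measured repeatedly (0–40 h) during compound exposure at 37 C. Cells seeded 600/well with reagent, dosed after 5 h.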

[14] = qHTS RealTime-Glo MT Cell Viability Assay in HepG2 cells - 32 hour (AID 1224877); further: nearly all actives have a fitted effect of over 55% in size
Summary of the method: as §1

[15] = A CellTox Green Cytotoxicity Assay to monitor cytotoxicity in HepG2 cells - 24 hour (AID 1224878); further: nearly all actives have a fitted effect of over 45% in size
Summary of the method: as §6

[16] = A CellTox Green Cytotoxicity Assay to monitor cytotoxicity in HepG2 cells - 40 hour (AID 1224879); further: nearly all actives have a fitted effect of over 40% in size
Summary of the method: as §6

[17] = qHTS RealTime-Glo MT Cell Viability Assay in HEK293 cells - 0 hour (AID 1224880)
Summary of the method: as §5

[18] = A CellTox Green Cytotoxicity Assay to monitor cytotoxicity in HEK293 cells - 0 hour (AID 1224869); further: nearly all actives have a fitted effect of over 50% in size
Summary of the method: as §4

[19] = qHTS assay to identify small molecule antagonists of the estrogen related receptor (ERR) signaling pathway from Tox21 library (AID 1224848); further: nearly all actives have a fitted effect of over 50% in size
Summary of the method: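 First, 2,000 ERR cells per well were plated and held 6 h at 37 C/5% CO2. Next, compounds in DMSO were pinned in and left 18 h at 37 C. Finally, ONE-Glo was added and luminescence read after 30 min at room temperature.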

[20] = qHTS assay to identify small molecule agonists of the estrogen related receptor (ERR) signaling pathway from Tox21 library (AID 1224849; calls by dose curve; further: nearly all actives have a fitted effect of over 15% in size); conditions: ERR reporter cell line, ONE-Glo luciferase, 18 h; at 92.4 µM (top of the series) unless noted
Summary of the method: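 Luminescent agonist read-out (One-Glo, 30-minute room-temperature incubation) following 18-hour compound treatment at 37 C of the ERR cell line, which had been plated 6 hours before dosing.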
On the % scale 0 is the no-effect control and ±100 the full control effect.

C/C(=N\O)[C@@H](C)NCC(C)(C)CN[C@H](C)/C(C)=N/O
inactive: Potency [1] | Potency [2] | outcome [3] | Potency [4] | Potency [5] | Potency [6] | Potency [7] | Potency [8] | Potency [9] | outcome [10] | max response [11] 0.121% | Potency [12] | Potency [13] | Potency [14] | Potency [15] | Potency [16] | outcome [17]

COC(C)CCO (stereo not given)
inactive: Potency [1] | Potency [2] | outcome [3] | Potency [4] | Potency [5] | Potency [6] | Potency [7] | Potency [8] | Potency [9] | outcome [10] | Potency [12] | Potency [13] | Potency [15] | Potency [16] | outcome [17]

Nc1ccc2ccccc2c1S(=O)(=O)O
inactive: Potency [1] | Potency [2] | outcome [3] | Potency [4] | Potency [5] | Potency [6] | Potency [7] | Potency [8] | Potency [9] | outcome [10] | Potency [12] | Potency [13] | Potency [15] | Potency [16] | outcome [17]

OCc1ccccc1O
inactive: Potency [1] | Potency [2] | outcome [3] | Potency [4] | Potency [5] | Potency [6] | Potency [18] | Potency [7] | Potency [8] | Potency [9] | outcome [10] | max response [11] -16.1% | Potency [12] | Potency [13] | Potency [15] | outcome [17]

Cc1c(C(=O)NCCO)[n+](=O)c2ccccc2n1[O-]
inactive: Potency [1] | Potency [2] | outcome [3] | Potency [4] | Potency [5] | Potency [6] | Potency [18] | Potency [7] | Potency [8] | Potency [9] | outcome [10] | max response [11] 0.805% | Potency [12] | Potency [14] | Potency [15] | Potency [16] | outcome [17]

CCCCCOc1ccc(C2SC(=O)NC2=O)cc1OCC (stereo not given)
inactive: Potency [1] | Potency [2] | outcome [3] | Potency [4] | Potency [5] | Potency [6] | Potency [7] | Potency [8] | Potency [9] | outcome [10] | max response [11] -9.78% | Potency [12] | Potency [14] | outcome [17]

C[C@@H](N)C(=O)O
inactive: Potency [1] | Potency [2] | outcome [3] | Potency [4] | Potency [5] | Potency [6] | Potency [18] | Potency [7] | Potency [8] | Potency [9] | outcome [10] | Potency [12] | Potency [13] | Potency [15]

CC(C)CC(=O)OCc1ccccc1
inactive: Potency [1] | Potency [2] | outcome [3] | Potency [4] | Potency [5] | Potency [6] | Potency [18] | Potency [7] | Potency [8] | Potency [9] | outcome [10] | Potency [12] | Potency [14] | Potency [15] | Potency [16]

CC(C)(C)C1CCCCC1=O (stereo not given)
inactive: Potency [1] | Potency [2] | outcome [3] | Potency [4] | Potency [5] | Potency [6] | Potency [18] | Potency [7] | Potency [8] | Potency [9] | outcome [10] | max response [11] 10.3% | Potency [12] | Potency [15] | outcome [17]

CCOC(=O)C1CC(=O)C(=C(O)C2CC2)C(=O)C1 (stereo not given)
inactive: Potency [1] | Potency [2] | outcome [3] | Potency [19] | activity change, positive = activation [20] 6.54% | Potency [5] | Potency [6] | Potency [7] | Potency [8] | Potency [9] | outcome [10] | Potency [12] | Potency [13] | Potency [14] | Potency [15] | Potency [16]

CCOC(=O)c1ccccc1O
inactive: Potency [1] | Potency [2] | outcome [3] | Potency [19] | activity change, positive = activation [20] 1.87% [at 42.5 µM] | Potency [6] | Potency [18] | Potency [7] | Potency [8] | Potency [9] | outcome [10] | max response [11] 4.34% | Potency [12] | Potency [13] | Potency [14] | Potency [15] | Potency [16] | outcome [17]

CC(C)S
inactive: Potency [1] | Potency [2] | outcome [3] | Potency [19] | activity change, positive = activation [20] 3.07% | Potency [5] | Potency [6] | Potency [18] | Potency [7] | Potency [8] | Potency [9] | outcome [10] | max response [11] 0.674% | Potency [12] | Potency [13] | Potency [14] | Potency [15] | outcome [17]

CC(=O)Nc1ccc(C)c(Cl)c1
inactive: Potency [1] | Potency [2] | outcome [3] | Potency [4] | Potency [6] | Potency [18] | Potency [7] | Potency [8] | Potency [9] | outcome [10] | max response [11] -13.2% | Potency [12] | Potency [13] | Potency [14] | Potency [15] | Potency [16] | outcome [17]

NS(=O)(=O)c1cc(-c2nn[nH]n2)c(NCc2cccs2)cc1Cl
inactive: Potency [1] | Potency [2] | outcome [3] | Potency [5] | Potency [6] | Potency [18] | Potency [7] | Potency [8] | Potency [9] | outcome [10] | max response [11] -3.29% | Potency [12] | Potency [15] | Potency [16] | outcome [17]

CCCCC(=O)O[C@]1(C(=O)CO)[C@H](C)C[C@H]2[C@@H]3CCC4=CC(=O)C=C[C@]4(C)[C@@]3(F)[C@@H](O)C[C@@]21C
inactive: Potency [1] | Potency [2] | outcome [3] | Potency [19] | Potency [5] | Potency [6] | Potency [18] | Potency [7] | Potency [8] | Potency [9] | outcome [10] | max response [11] 0.0182% | Potency [12] | Potency [13] | Potency [14] | Potency [15] | Potency [16] | outcome [17]
